Most compounds without a hit are left out; they make up all but 2.4% or so of the library.
D2 antag: D2 dopamine receptor (human) antagonism. P14416. HEK293 TREx D2 cells, calcium flux, dopamine EC80. inhibition, % at 10 µM. actives 2% (n = 340,000). AID 485344; in the data active = inhibition above about 30%; inactive = below that, where a call was filed
Target sequence (P14416 whole entry, looked up): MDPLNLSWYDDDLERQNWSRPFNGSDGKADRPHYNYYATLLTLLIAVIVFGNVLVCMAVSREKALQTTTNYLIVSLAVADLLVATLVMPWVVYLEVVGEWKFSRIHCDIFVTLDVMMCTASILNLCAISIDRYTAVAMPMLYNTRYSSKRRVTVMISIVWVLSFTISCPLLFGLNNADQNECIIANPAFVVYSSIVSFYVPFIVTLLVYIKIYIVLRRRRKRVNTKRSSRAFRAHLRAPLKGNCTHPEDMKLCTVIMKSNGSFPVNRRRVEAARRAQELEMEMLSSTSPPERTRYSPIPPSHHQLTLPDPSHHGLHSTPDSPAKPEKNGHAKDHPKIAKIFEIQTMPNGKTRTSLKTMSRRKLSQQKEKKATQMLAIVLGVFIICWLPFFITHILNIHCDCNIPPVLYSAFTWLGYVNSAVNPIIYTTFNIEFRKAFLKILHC
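Calcium mobilization kinetics were recorded at 1 s intervals in tetracycline-induced HEK293 T-REx D2 cells, first for 180 s after compound addition and then 180 s after EC80 dopamine.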
D2 PAM-1: positively modulates the human D2 dopamine receptor allosterically; HEK293 T-REx D2, calcium flux, EC20 dopamine potentiation; potentiation, % at 10 µM; actives 0.34% (n = 340,000); AID 485347;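 active = potentiation over 3 SD above the plate norm, cut at about 30% in these data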
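Tetracycline-induced HEK293 T-REx cells force-coupled to calcium signalling expressed D2; compounds were pin-added after a 10 s baseline, read kinetically 180 s, then an EC20 dopamine challenge followed with a further 180 s calcium read.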
D2 PAM-2: human D2 receptor positive allosteric modulation; P14416; DiscoveRx D2 beta-arrestin cells, luminescence, 90 min; 100% = 57 uM dopamine signal; potentiation, % (no concentration beside the values); actives 0.23% (n = 360,000); AID 624464; in the data active = potentiation above about 50%; inconclusive = mostly about 30% to 49%
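PathHunter D2 cells, attached overnight at 37 deg C, received compound in DMSO plus dopamine at EC20 (50 nM final) for 90 min at 37 deg C. Beta-arrestin recruitment was read as luminescence after 1 h with detection reagent at ambient temperature.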
D2 ag-1: agonists of human D2 dopamine receptor (beta-arrestin). P14416. DiscoveRx PathHunter D2 beta-arrestin, luminescence, 90 min; 100% = 57 uM dopamine signal. activation, % (no concentration beside the values). actives 0.084% (n = 360,000); in the data active = activation above about 40%; inconclusive = between about 15% and that limit
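Agonist mode: compounds alone added to overnight-plated D2 PathHunter cells for 90 min at 37 C, with 57 uM final dopamine (EC100) defining full response. Beta-arrestin recruitment detected by chemiluminescent reagent, read after 1 h at ambient temperature.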
D2 ag-2: D2 dopamine receptor (human) agonism. P14416. HEK293 T-REx D2 cells, calcium flux agonist mode. activation, % at 2 µM. actives 0.53% (n = 340,000). AID 485358;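 active = activation over 3 SD above normal in the single-dose calcium agonist read, cut at about 30% in these data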
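Agonism scored from kinetic calcium signal (1 read/sec, 180 s) following compound pin transfer, after a 10 s baseline. Cells: HEK293 Trex line expressing inducible D2 receptor coupled to calcium, dye-loaded after overnight culture at 30 C.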
Numbers stand for hits.

Results for COC(=O)c1ccc(OCCN2CCCCCC2)cc1 ?
D2 antag: 55; D2 PAM-1: inactive; D2 PAM-2: inactive; D2 ag-1: inactive; D2 ag-2: inactive

What do the screens show for `COC1CCCN(C(=O)c2ccc3oc(Cc4ccc(Cl)cc4)nc3c2)C1` (stereo not drawn)?
D2 antag: 31; D2 PAM-1: inactive; D2 PAM-2: inactive; D2 ag-1: inactive; D2 ag-2: inactive

How did O=C(Nc1ccc(OC(F)(F)F)cc1)c1ccc2nc[nH]c2c1 do in these assays?
D2 antag: 62; D2 PAM-1: inactive; D2 PAM-2: inactive; D2 ag-1: inactive; D2 ag-2: inactive

What do the screens show for `Fc1ccc(CNc2nc3ccc(Cl)cc3n3nnnc23)cc1`?
D2 PAM-1: inactive; D2 ag-2: inactive

Results for O=C(NCCc1cnc[nH]1)Nc1cccc(C(F)(F)F)c1 ?
D2 antag: 40.2; D2 PAM-1: inactive; D2 PAM-2: inactive; D2 ag-1: inactive; D2 ag-2: inactive

What do the screens show for `CN1CCN(c2ccc(Cl)cc2NC(=O)CC2OC(=O)c3ccccc32)CC1` (stereo not drawn)?
D2 antag: 38; D2 PAM-1: inactive; D2 PAM-2: inactive; D2 ag-1: inactive; D2 ag-2: inactive

How did Cc1cc(Nc2ccc(F)cc2)n2c(nc3ccccc32)c1C#N do in these assays?
D2 PAM-1: inactive; D2 ag-2: inactive

What do the screens show for `COC(=O)C1CCN(S(=O)(=O)c2cc3c4c(c2)CC(=O)N4CCC3)CC1`?
D2 PAM-1: inactive; D2 ag-2: inactive

What do the screens show for `Cc1onc(-c2c(Cl)cccc2Cl)c1C(=O)NCCCN1CCOCC1`?
D2 antag: 43; D2 PAM-1: inactive; D2 PAM-2: inactive; D2 ag-1: inactive; D2 ag-2: inactive

How did Cc1cc(C)n(CCn2nc(C)cc2C)n1 do in these assays?
D2 antag: 41; D2 PAM-1: inactive; D2 PAM-2: inactive; D2 ag-1: inactive; D2 ag-2: inactive

How did O=C(Nc1ccc(C(F)(F)F)cc1Cl)c1ccc(Cn2cc(Br)cn2)o1 do in these assays?
D2 antag: 37; D2 PAM-1: inactive; D2 PAM-2: inactive; D2 ag-1: inactive; D2 ag-2: inactive

What do the screens show for `CCOC(=O)c1cc(S(=O)(=O)NCc2ccc(Cl)cc2)[nH]n1`?
D2 PAM-1: inactive; D2 ag-2: inactive

How did Clc1cccc2c1CCN(Cc1nc(-c3cnccn3)no1)C2 do in these assays?
D2 antag: 40.0; D2 PAM-1: inactive; D2 PAM-2: inactive; D2 ag-1: inactive; D2 ag-2: inactive

What do the screens show for `CCCOc1ccc(C2CC(=O)Nc3c2c(=O)n(C)c(=O)n3C)cc1OC` (stereo not drawn)?
D2 PAM-1: inactive; D2 ag-2: inactive

Results for O=C(CCN1CCN(c2ccc([N+](=O)[O-])cc2)CC1)c1ccc(Cl)cc1 ?
D2 antag: 34; D2 PAM-1: inactive; D2 PAM-2: inactive; D2 ag-1: inactive; D2 ag-2: inactive

What do the screens show for `COc1ccc(N2CCN(CCCNC(=O)Cn3c(=O)c4cccn4c4cccnc43)CC2)cc1`?
D2 antag: inactive; D2 PAM-1: inactive; D2 PAM-2: inactive; D2 ag-1: inactive; D2 ag-2: inactive

Results for Cc1ccc(-c2c(C(=O)N3CCN(c4cccc(C)c4C)CC3)oc(=O)c3ccccc23)cc1 ?
D2 PAM-1: inactive; D2 ag-2: inactive

How did COc1ccc(C(C)=O)cc1COC(=O)Cc1n[nH]c(=O)c2ccccc12 do in these assays?
D2 antag: 33; D2 PAM-1: inactive; D2 PAM-2: inactive; D2 ag-1: inactive; D2 ag-2: inactive

How did Cc1cccc(C(=O)NC(=O)Nc2ccc(-c3cc(C(F)(F)F)nn3-c3ccccc3)cc2)c1 do in these assays?
D2 PAM-1: inactive; D2 ag-2: inactive

How did COc1ccc(OCC(O)CN2CCN(c3ccc(OC)cc3)CC2)cc1 (stereo not drawn) do in these assays?
D2 antag: inactive; D2 PAM-1: inactive; D2 PAM-2: inactive; D2 ag-1: inactive; D2 ag-2: inactive

Results for Cc1cc(C)cc(OC(C)C(=O)Nc2nonc2-c2ccc(Br)cc2)c1 (stereo not drawn) ?
D2 PAM-1: inactive; D2 ag-2: inactive

How did Cc1onc(-c2c(F)cccc2Cl)c1C(=O)OCC(=O)Nc1cccc(S(=O)(=O)N(C)C)c1 do in these assays?
D2 PAM-2: inactive; D2 ag-1: inactive

What do the screens show for `Cc1oc(-c2ccccc2Cl)nc1CSc1nc2c(c(=O)[nH]1)CCC2`?
D2 antag: 35; D2 PAM-1: inactive; D2 PAM-2: inactive; D2 ag-1: inactive; D2 ag-2: inactive

Results for COc1cc2ccccc2cc1C(=O)NCC(c1cccs1)N(C)C (stereo not drawn) ?
D2 antag: 55.5; D2 PAM-1: inactive; D2 PAM-2: inactive; D2 ag-1: inactive; D2 ag-2: inactive

How did O=C(COC(=O)/C=C/c1cccc([N+](=O)[O-])c1)Nc1ccc(Cl)cn1 do in these assays?
D2 antag: 39; D2 PAM-1: inactive; D2 PAM-2: inactive; D2 ag-1: inactive; D2 ag-2: inactive

What do the screens show for `COc1ccc(/C=C/C(=O)O)cc1COc1cccc(C)c1`?
D2 antag: 40; D2 PAM-1: inactive; D2 PAM-2: inactive; D2 ag-1: inactive; D2 ag-2: inactive

How did Cc1cc(NC(=O)C(C)Sc2nc(-c3cccs3)nc3ccccc23)no1 (stereo not drawn) do in these assays?
D2 antag: inactive; D2 PAM-1: 32; D2 PAM-2: inactive; D2 ag-1: inactive; D2 ag-2: inactive

What do the screens show for `Cc1ccc(Cl)cc1-n1ncc2c(N3CCC(C)CC3)ncnc21`?
D2 PAM-1: inactive; D2 ag-2: inactive

How did COCCn1c(SCC(=O)Nc2ccc(F)c(Cl)c2)nc2c(oc3ccccc32)c1=O do in these assays?
D2 PAM-1: inactive; D2 ag-2: inactive

Results for COc1ccc2cc(C(=O)/C=C/c3cc(OC)c(O)c(OC)c3)ccc2c1 ?
D2 antag: inactive; D2 PAM-1: inactive; D2 PAM-2: inactive; D2 ag-1: inactive; D2 ag-2: inactive

Results for COc1ccc(NC(=O)c2cc3cc(C)ccc3n2C)c(OC)c1 ?
D2 antag: 34; D2 PAM-1: inactive; D2 PAM-2: inactive; D2 ag-1: inactive; D2 ag-2: inactive

How did CCN1C(=O)[C@H]2[C@@H](c3ccc(-c4ccc(C(C)=O)cc4)c(OC)c3)N[C@@](Cc3ccccc3)(C(=O)OC)[C@H]2C1=O do in these assays?
D2 antag: 32; D2 PAM-1: inactive; D2 PAM-2: inactive; D2 ag-1: inactive; D2 ag-2: inactive

Results for O=C(C1CC1)N1CCc2cc(Br)cc(S(=O)(=O)NC3CCCCC3)c21 ?
D2 antag: 40; D2 PAM-1: inactive; D2 PAM-2: inactive; D2 ag-1: inactive; D2 ag-2: inactive

How did Cc1ccc(C(=O)Nc2ccc(C(=O)O)cc2)cc1S(=O)(=O)N1CCC(C)CC1 do in these assays?
D2 PAM-1: inactive; D2 ag-2: inactive

Screening results (PubChem BioAssay)
